Screens (PubChem)
This is a sample that favours compounds with a hit; in the whole collection about 18% have one here.
TDP1 cell CPT: DT40-hTDP1 cell growth loss with CPT; Potency, µM (highest dose often 46.2 µM), for the others: top-dose activity change, negative = growth inhibition, most hits filed as inhibitors; AID 686979; actives 12% (n = 420,000); chicken DT40 Tdp1-/-;hTDP1 cells + 20 nM CPT, ATP luminescence, 48 h; also: nearly all actives have a fitted effect of over 55% in size
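Chicken DT40 Tdp1-/- cells stably complemented with human TDP1 were seeded at 400 cells/well in medium containing 20 nM camptothecin, exposed to pin-transferred compounds, and grown at 37 °C for at least 48 hr. Viability was read as ATP luminescence.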
TDP1 block: TDP1 (human) enzyme inhibition; recombinant TDP1, AlphaScreen DNA substrate cleavage; Potency, µM (doses to about 130 µM), for the others: top-dose activity change, negative = inhibition, actives largely listed as inhibitors; actives 0.28% (n = 350,000); also: nearly all actives have a fitted effect of over 40% in size
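Compounds were preincubated with Tdp1 (1 nM final) for 15 min at room temperature before substrate (15 nM final) started a 5 min reaction; beads (10 ug/ml final) were then added for 10 min before AlphaScreen detection.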
KAT2A inh: inhibitors of human GCN5L2 histone acetyltransferase; GCN5L2 HAT assay, ThioGlo1 CoA-SH fluorescence; Q92830; actives 0.21% (n = 390,000); AID 504327; Potency, µM (titrated, usually from 58.9 µM), without a hit: top-dose activity change, negative = inhibition, hits mostly inhibitors
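GCN5L2 (20nM final) in 50mM HEPES, 0.1mM EDTA pH 7.5, 0.01% Tween-20 was preincubated 15 min at room temperature with compound, then given ThioGlo1 (50uM), H3(1-25) peptide (75uM) and acetyl-CoA (70uM); CoA-thiol fluorescence (Ex340/Em540) was read at 0 and 20 min.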
TDP1 cell noCPT: qHTS for Inhibitors of human tyrosyl-DNA phosphodiesterase 1 (TDP1): qHTS in cells in absence of CPT | DT40 Tdp1-/- hTDP1 cells, no CPT, ATP luminescence, 48 h | Potency, µM (titrated, usually from 46.2 µM), for the others: at the highest dose activity change, negative = growth inhibition, actives largely listed as inhibitors | actives 15% (n = 420,000) | AID 686978, 2013; also: nearly all actives have a fitted effect of over 55% in size
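Growth of hTDP1-complemented DT40 Tdp1-knockout cells is measured by ATP luminescence after at least 48 hr compound exposure at 37 °C, with DMSO substituting for the 20 nM CPT used in the parallel screen.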
VDR inhibitor: vitamin D3 receptor (human) inhibition. VDR-SRC2-3 peptide fluorescence polarization, 2 h. P11473. actives 0.93% (n = 400,000). Potency, µM, inactives show max response, negative = inhibition, actives largely listed as inhibitors
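FP read-out; VDR + SRC2-3 coactivator peptide; 23 nl compound by pintool; 2 h RT incubation; reagents held at 4 deg C, protected from light.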
PLK1 PBD inh: blocks phosphopeptide binding to human PLK1 polo-box domain; AID 720504; P53350; Plk1 PBD binding of FITC phosphopeptide, fluorescence polarization; Potency, µM, for inactives: max response, negative = inhibition, usual class: inhibitors; actives 2.8% (n = 360,000); also: series mostly up to about 57 µM; nearly all actives have a fitted effect of over 65% in size
Target sequence (P53350 whole entry, looked up, the tested form may be a part): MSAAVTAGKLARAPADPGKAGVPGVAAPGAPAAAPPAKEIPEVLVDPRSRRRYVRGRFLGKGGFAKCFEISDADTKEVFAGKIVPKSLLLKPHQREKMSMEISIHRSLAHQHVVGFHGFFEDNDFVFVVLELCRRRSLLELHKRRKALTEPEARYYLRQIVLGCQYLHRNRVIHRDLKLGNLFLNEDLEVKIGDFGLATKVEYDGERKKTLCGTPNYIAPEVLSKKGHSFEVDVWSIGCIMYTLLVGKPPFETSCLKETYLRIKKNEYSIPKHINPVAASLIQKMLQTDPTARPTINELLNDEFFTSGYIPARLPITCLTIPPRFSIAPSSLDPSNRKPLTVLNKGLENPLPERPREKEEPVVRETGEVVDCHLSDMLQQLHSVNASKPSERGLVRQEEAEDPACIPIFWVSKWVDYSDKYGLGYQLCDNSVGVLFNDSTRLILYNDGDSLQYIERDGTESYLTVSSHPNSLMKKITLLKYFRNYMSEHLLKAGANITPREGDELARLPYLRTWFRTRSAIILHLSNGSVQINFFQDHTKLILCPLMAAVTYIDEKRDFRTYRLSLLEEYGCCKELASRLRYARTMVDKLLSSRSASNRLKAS
The depositor's hits bear a star; u = inconclusive; x = no result given; [ ] = dose if it differs, or a comment. Calls follow the shape of the dose curve; as a rule, active = well fitted curve in the direction sought with a large enough effect; inconclusive = small, poorly fitted or top-dose-only effect, or another doubt; inactive = no such curve, though single readings can be large; an effect the other way counts as inactive or inconclusive. % is scaled to controls: 0 for no effect and ±100 for the full control effect; potency is read from the fitted curve at half-maximal effect.

SMILES | TDP1 cell CPT | TDP1 block | KAT2A inh | TDP1 cell noCPT | VDR inhibitor | PLK1 PBD inh
CC(=O)NCCNc1nc2cc(-c3cscc3C)sc2c(=O)n1C | -30% | x | x | u | x | -6%
CCCCNC(=O)[C@@H]1CC=C[C@@H]2CCN(Cc3ccccc3)C(=O)[C@@H]21 | -64% | x | x | -62% | x | x
CN(C)C(=O)CCc1ccc2c3c([nH]c2c1)[C@]1(C)[C@@H](C(=O)N2CCCCC2)C[C@H](CC(=O)NCCc2ccccn2)C(=O)N1CC3 | 12% | 0%[56.1 µM] | -1% | -9% | -14% | -9%
c1ccc(-c2ccc(-c3csc4ncnc(Sc5nnnn5-c5ccccc5)c34)cc2)cc1 | 7.1µM* | x | x | 6.3µM* | x | x
Cc1cn2c(=O)cc(COc3cccc(NC(=O)c4ccccc4C)c3)nc2s1 | -21% | 1% | -8% | u | -12% | x
COc1ccc(CN2CCN(C(=O)c3cccs3)CC2)cc1Br | u | 0% | -8% | u | 15% | -1%
Cn1nnnc1Sc1ccc([N+](=O)[O-])cc1Cl | 4% | -5% | 2% | -9% | -2% | -14%
O=C(Nc1ccc(NC(=O)N2CCN(c3ccccc3O)CC2)cc1)N1CCN(c2ccccc2O)CC1 | u | x | -5% | 26µM* | -11% | -4%
COc1ccc(-c2nc(Cn3c(SCc4cccc(C(F)(F)F)c4)nc4cccnc43)c(C)o2)cc1OC | u | 5% | -10% | u | 16% | x
CC(C)(CN1CCNCC1)NS(=O)(=O)c1ccc(Cl)cc1 | 23µM* | 3% | -1% | u | -7% | -12%
COc1ccc2[nH]c(=O)c(-c3nnn(-c4ccc(Cl)nc4)n3)cc2c1 | 12µM* | x | x | u | -8% | u
Cc1cc(C)cc(OCC(=O)NCC2(N3CCOCC3)CCCCC2)c1 | u | 5% | -9% | 26µM* | 9% | x
CCCCC[C@@H]1C=C(C(=O)O)[C@H](c2cccc(C)c2)N1S(=O)(=O)c1ccc(C)cc1 | -20% | 3% | -12% | -20% | -13% | u
O=C(NCC(=O)N1CCC(Cc2ccccc2)CC1)c1ccc(Cl)cc1 | 16µM* | 0% | -27% | u | -21% | 2%
O=C(Nc1cccc(F)c1)[C@H](CSCc1ccccc1)N1Cc2ccccc2C1=O | -8% | 3% | -17% | u | -4% | x
Cc1ccc(-c2nnc3ccccc3c2C(=O)Nc2cccc(C(F)(F)F)c2)cc1 | -7% | 3% | 32% | -7% | 19% | x
CCCCSc1nnc2n(-c3cccc(C)c3)c(=O)c3c4c(sc3n12)CCCC4 | u | x | -1% | 16µM* | -11% | x
O=C(Oc1cccccc1=O)c1ccccc1 | 18µM* | 4% | 1% | 21µM* | 14% | -26%
CC(O)CNc1nc2c(c(=O)n(C)c(=O)n2C)n1CCc1ccccc1 (stereo not drawn) | u | 6% | 0% | 16µM* | -1% | -2%
O=C(CCCCn1c(=O)[nH]c2ccsc2c1=O)N1CCN(c2cccc(Cl)c2)CC1 | 16µM* | 9% | -6% | 13µM* | 5% | x
Cc1ccc(C)c(S(=O)(=O)Nc2ccc(C(N)=O)cc2)c1 | u | 2% | 2% | -18% | 13% | -12%
CCCCOc1ccc(C(=O)NCC(=O)NCCOc2ccccc2OC)cc1 | -16% | 1% | -9% | -7% | 0% | -13%
Cc1ccccc1C=Nc1ccccc1C(N)=O | 5.2µM* | 4% | -7% | 4.6µM* | 0% | 1%
Cc1nn(C)c(C(=O)N/N=C/c2cc3c(cc2Br)OCO3)c1Br | u | 5% | 1% | 18µM* | 3% | -8%
O=C(Nc1ccc(S(=O)(=O)Nc2cnc3ccccc3n2)cc1)c1ccc(Cl)c([N+](=O)[O-])c1 | u | x | -23% | u | u | 42µM*
SMILES | TDP1 cell CPT | TDP1 block | KAT2A inh | TDP1 cell noCPT | VDR inhibitor | PLK1 PBD inh
Cc1c(C(=O)N2CCC(C)(C(=O)NS(=O)(=O)C3CC3)C2)oc2ccccc12 (stereo not drawn) | u | x | x | 0% | x | -6%
O=C(NCCc1ccccc1)c1ccc2c(c1)CCN2S(=O)(=O)c1ccccc1 | 21µM* | 7% | -9% | 15µM* | 10% | x
CN1CC(=O)N(CC(=O)Nc2cccc3ccccc23)C1=O | -6% | 1% | 4% | 4% | -11% | -3%
CC1(Cc2cc(Cl)ccc2C(F)(F)F)C(=O)Nc2c(Cl)cccc21 (stereo not drawn) | u | x | x | 13µM* | x | 0%
O=C(Cn1c(=O)n(-c2ccccc2)c(=O)c2c3c(sc21)CCC3)c1ccc(Br)cc1 | -20% | 6% | -5% | u | -14% | x
Cc1ccc(NC(=O)CSc2ncnc3ccccc23)cc1S(=O)(=O)N1CCCCCC1 | 26µM* | 8% | -18% | u | -16% | 8%
COCCOC(=O)c1c(NC(=O)CN2CCc3ccccc32)sc(C(N)=O)c1C | u | -4% | 1% | -15% | -15% | 3%
COc1ccc(C2c3c(ncn(CCN4CCOCC4)c3=N)Oc3ccc4ccccc4c32)cc1 (stereo not drawn) | u | 10% | 0% | 18µM* | 0% | 0%
C/C(=N\Nc1cc(C)nc(NCc2ccccc2)n1)c1cccc([N+](=O)[O-])c1 | 8.2µM* | 10% | 2% | 2.9µM* | -17% | 1%
c1ccc(-c2ccccc2OCCOCCN2CCCCC2)cc1 | 23µM* | 5% | 1% | u | -13% | -8%
COCCN1C(=O)N[C@@H](c2cccc(F)c2)C(C(=O)OC)=C1C | 15% | 5%[12.3 µM] | 21% | 1% | -10% | -5%
COc1cccc(-n2c(=O)c3sc4ccccc4c3n(CC(=O)Nc3ccccc3C)c2=O)c1 | 6% | 4% | -7% | -15% | 11% | x
